{"source": "PubChem BioAssay AID1347418", "about": "(Sanford-Burnham Center for Chemical Genomics, 2020)", "note": "In all, about 1,300 compounds went through this assay and about 750 (58%) were called active. Some of the results follow. Unmarked numbers belong to inactive results."}
{"target": "Sulfhydryl oxidase 1 (Homo sapiens) (UniProt O00391)", "sequence (O00391 whole entry, looked up)": "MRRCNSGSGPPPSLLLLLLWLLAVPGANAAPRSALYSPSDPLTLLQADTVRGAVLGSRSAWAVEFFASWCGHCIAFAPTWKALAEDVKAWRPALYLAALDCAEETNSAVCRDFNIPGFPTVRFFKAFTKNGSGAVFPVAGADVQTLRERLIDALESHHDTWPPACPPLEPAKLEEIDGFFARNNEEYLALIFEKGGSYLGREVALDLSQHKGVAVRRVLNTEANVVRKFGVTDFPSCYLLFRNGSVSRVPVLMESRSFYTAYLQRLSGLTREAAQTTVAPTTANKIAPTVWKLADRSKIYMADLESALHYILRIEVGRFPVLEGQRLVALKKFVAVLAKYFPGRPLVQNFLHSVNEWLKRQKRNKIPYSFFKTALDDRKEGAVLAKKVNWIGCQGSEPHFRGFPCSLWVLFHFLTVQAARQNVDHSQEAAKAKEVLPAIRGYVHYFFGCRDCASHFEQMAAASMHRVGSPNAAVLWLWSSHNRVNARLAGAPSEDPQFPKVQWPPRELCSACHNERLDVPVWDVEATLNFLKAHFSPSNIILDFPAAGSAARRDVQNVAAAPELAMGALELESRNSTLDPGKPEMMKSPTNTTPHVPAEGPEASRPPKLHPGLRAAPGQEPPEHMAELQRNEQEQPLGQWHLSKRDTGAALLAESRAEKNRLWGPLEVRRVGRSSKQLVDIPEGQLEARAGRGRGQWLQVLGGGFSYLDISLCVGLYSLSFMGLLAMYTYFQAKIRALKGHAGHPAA", "assay": "QSOX1 enzyme inhibitors, primary screen, biochemical, ROS-Glo H2O2 luminescence, HTS (AID 1347418)", "conditions": "recombinant QSOX1, ROS-Glo H2O2 luminescence; at 12.5 µM; hits give high values; active = any value above zero"}
{"smiles": "CO/N=C(\\C(=O)N[C@@H]1C(=O)N2C(C(=O)O)=C(CSc3nc(=O)c(O)nn3C)CSC12)c1csc(N)n1", "note": "(some centres undefined)", "inhibition": "-1.9%"}
{"smiles": "O=[N+]([O-])c1ccc(CSc2ncnc3c2ncn3[C@@H]2O[C@H](CO)[C@H](O)C2O)cc1", "note": "(some centres undefined)", "inhibition": "-2.9%"}
{"smiles": "Cc1ccc(Cl)c(Nc2ccccc2C(=O)O)c1Cl", "inhibition": "6.2% (active)"}
{"smiles": "CN(C)CCCN1c2ccccc2CCc2ccccc21", "inhibition": "11.1% (active)"}
{"smiles": "O=C1NCc2c1c1c3ccccc3[nH]c1c1[nH]c3ccccc3c21", "inhibition": "2.6% (active)"}
{"smiles": "O=C1Nc2ccc(I)cc2/C1=C/c1cc(Br)c(O)c(Br)c1", "inhibition": "1.3% (active)"}
{"smiles": "N=c1ccn2c(n1)OC1C(O)[C@@H](CO)O[C@H]12", "note": "(some centres undefined)", "inhibition": "7.2% (active)"}
{"smiles": "NCCCCNCCCN", "inhibition": "1.5% (active)"}
{"smiles": "NS(=O)(=O)c1cc2c(cc1Cl)NC=NS2(=O)=O", "inhibition": "2.5% (active)"}
{"smiles": "CC[C@H]1CN2CCc3cc(OC)c(OC)cc3[C@@H]2C[C@@H]1C[C@H]1NCCc2cc(OC)c(OC)cc21", "inhibition": "1.7% (active)"}
{"smiles": "COc1cccc(OC)c1OCCNCC1COc2ccccc2O1", "note": "(centres undefined)", "inhibition": "1.9% (active)"}
{"smiles": "CC(=O)SC1CC2=CC(=O)CC[C@]2(C)C2CC[C@@]3(C)C(CC[C@@]34CCC(=O)O4)C12", "note": "(some centres undefined)", "inhibition": "-4.3%"}
{"smiles": "O=c1c(-c2ccc(O)cc2)coc2cc(O)ccc12", "inhibition": "7.6% (active)"}
{"smiles": "CC1(C)C(=O)N(CCN2CCC(C(=O)c3ccc(F)cc3)CC2)c2ccccc21", "inhibition": "-1.4%"}
{"smiles": "CC(C)c1cccc(C(C)C)c1N1C(=O)c2ccc(O)cc2C1=O", "inhibition": "0.3% (active)"}
{"smiles": "CCCCCC[C@@H]([C@@H](C)O)n1cnc2c(N)ncnc21", "inhibition": "-0.9%"}
{"smiles": "CCCCCCC/C=C\\CCCCCCCCC(=O)O", "inhibition": "-3.4%"}
{"smiles": "C1CCC(N=C(NC23CC4CC(CC(C4)C2)C3)N2CCOCC2)CC1", "inhibition": "-2.2%"}
{"smiles": "CN1Cc2c(N)cccc2C(c2ccccc2)C1", "note": "(centres undefined)", "inhibition": "5.3% (active)"}
{"smiles": "COc1cc2nc(N(C)CCCNC(=O)C3CCCO3)nc(N)c2cc1OC", "note": "(centres undefined)", "inhibition": "1.1% (active)"}
{"smiles": "Nc1nc2c(ncn2COC(CO)CO)c(=O)[nH]1", "inhibition": "0.2% (active)"}
{"smiles": "O=c1[nH]c2cc([N+](=O)[O-])c([N+](=O)[O-])cc2[nH]c1=O", "inhibition": "2.2% (active)"}
{"smiles": "CCC1(O)CC2CN(CCc3c([nH]c4ccccc34)[C@@](C(=O)OC)(c3cc4c(cc3OC)N(C)C3[C@]45CCN4CC=C[C@@](CC)([C@@H](OC(C)=O)[C@]3(O)C(=O)OC)[C@H]45)C2)C1", "note": "(some centres undefined)", "inhibition": "6.7% (active)"}
{"smiles": "N[C@@H](CS(=O)O)C(=O)O", "inhibition": "-2.6%"}
{"smiles": "Clc1cccc(Cl)c1NC1=NCCN1", "inhibition": "-1.9%"}
{"smiles": "Cc1ccccc1N1C(=O)c2cc(S(N)(=O)=O)c(Cl)cc2NC1C", "note": "(centres undefined)", "inhibition": "0.3% (active)"}
{"smiles": "O=[N+]([O-])c1cccc2cn[nH]c12", "inhibition": "-7.7%"}
{"smiles": "COC(=O)C1=C(C)NC(C)=C([N+](=O)[O-])C1c1ccccc1C(F)(F)F", "note": "(centres undefined)", "inhibition": "-3.4%"}
{"smiles": "CCN(CC)CCCC(C)Nc1c2ccc(Cl)cc2nc2ccc(OC)cc12", "note": "(centres undefined)", "inhibition": "0.7% (active)"}
{"smiles": "Nc1c2c(nc3ccccc13)CCCC2O", "note": "(centres undefined)", "inhibition": "-1%"}
{"smiles": "Oc1ccc(Cn2cc[nH]c2=S)cc1", "inhibition": "5.9% (active)"}
{"smiles": "CC1(C)CCC=[N+]1[O-]", "inhibition": "-1.5%"}
{"smiles": "CCCCC[C@H](CC(=O)NO)C(=O)N[C@H](C(=O)N1CCC[C@H]1CO)C(C)C", "inhibition": "-6.2%"}
{"smiles": "COc1ccc(/C=C/C(=O)Nc2ccccc2C(=O)O)cc1OC", "inhibition": "23.4% (active)"}
{"smiles": "C=C1N=C(N=NC2=C(S(=O)(=O)[O-])[C+]=C(S(=O)(=O)[O-])[C+]=C2)[C+](COP(=O)([O-])O)C(C=O)=C1O", "inhibition": "-3.7%"}
{"smiles": "CC(C)ON([C@@H](C(=O)NO)C(C)C)S(=O)(=O)c1ccc(-c2ccccc2)cc1", "inhibition": "8.9% (active)"}
{"smiles": "NNc1nncc2ccccc12", "inhibition": "26.1% (active)"}
{"smiles": "COCCOC(=O)C1=C(C)NC(C)=C(C(=O)OC/C=C/c2ccccc2)C1c1cccc([N+](=O)[O-])c1", "note": "(centres undefined)", "inhibition": "5.1% (active)"}
{"smiles": "CC1=C(C)C(=O)C(CCCCC#CCCCC#CCO)=C(C)C1=O", "inhibition": "5.7% (active)"}
{"smiles": "NC(N)=NCCCCN=C(N)N", "inhibition": "7.2% (active)"}
{"smiles": "NC(=O)NO", "inhibition": "-13.4%"}
{"smiles": "COc1cc([C@@H]2c3cc4c(cc3[C@H](O)C3COC(=O)[C@@H]32)OCO4)cc(OC)c1OC", "note": "(some centres undefined)", "inhibition": "1.1% (active)"}
{"smiles": "N[C@@H](Cc1ccc(O)c(O)c1)C(=O)O", "inhibition": "9.8% (active)"}
{"smiles": "C#CCCN", "inhibition": "0.1% (active)"}
{"smiles": "CNC(=O)Oc1ccc2c(c1)[C@]1(C)CCN(C)[C@@H]1N2C", "inhibition": "2.6% (active)"}
{"smiles": "CN(C)CCCO[C@@H]1[C@H]2OC(C)(C)O[C@H]2O[C@@H]1C(O)CO", "note": "(some centres undefined)", "inhibition": "1.3% (active)"}
{"smiles": "C[C@H](O)C(=O)C1=Nc2c(nc(N)[nH]c2=O)NC1", "inhibition": "0.2% (active)"}
{"smiles": "CC(C)C[C@H]1C(=O)N2CCC[C@H]2[C@]2(O)O[C@](NC(=O)[C@@H]3C=C4c5cccc6[nH]c(Br)c(c56)C[C@H]4N(C)C3)(C(C)C)C(=O)N12", "inhibition": "4% (active)"}
{"smiles": "O=C1NCC2(CCN(CCc3ccccc3)CC2)O1", "inhibition": "-1%"}
{"smiles": "CCCCCN(C)CCC(O)(P(=O)(O)O)P(=O)(O)O", "inhibition": "0.6% (active)"}
{"smiles": "O=C(N[C@@H](Cc1ccccc1)C(=O)CCl)OCc1ccccc1", "inhibition": "-6.4%"}
{"smiles": "CCCCCCCCCC(=O)NC(CN1CCOCC1)[C@H](O)c1ccccc1", "note": "(some centres undefined)", "inhibition": "4.7% (active)"}
{"smiles": "OCC1O[C@H]([S-])[C@@H](O)C(O)[C@@H]1O.[Au+]", "note": "(some centres undefined)", "inhibition": "2.4% (active)"}
{"smiles": "CCN1/C(=C/C(C)=O)Sc2ccc(OC)cc21", "inhibition": "10.3% (active)"}
{"smiles": "O=C(O)CN(CCOCCOCCN(CC(=O)O)CC(=O)O)CC(=O)O", "inhibition": "-5.4%"}
{"smiles": "CCN(CC)CCNC(=O)c1ccc(NC(C)=O)cc1", "inhibition": "0.3% (active)"}
{"smiles": "OCCN1CCN(CCCN2c3ccccc3Sc3ccc(Cl)cc32)CC1", "inhibition": "45.4% (active)"}
{"smiles": "CC1CN(S(=O)(=O)c2cccc3cnccc23)CCN1", "note": "(centres undefined)", "inhibition": "3% (active)"}
{"smiles": "C(=C\\c1ccccc1)/CN1CCN(C(c2ccccc2)c2ccccc2)CC1", "inhibition": "4.9% (active)"}
{"smiles": "OC[C@H]1O[C@H](n2cnc3c(N[C@H]4CCC[C@@H]4O)ncnc32)[C@H](O)[C@@H]1O", "inhibition": "-1.9%"}
{"smiles": "c1cc(CN2CCCCC2)cc(OCCCNc2nc3ccccc3s2)c1", "inhibition": "3.8% (active)"}
{"smiles": "CN1CCC(=C2c3ccccc3CC(=O)c3sccc32)CC1", "inhibition": "0.8% (active)"}
{"smiles": "CN1C2CCC1CC(OC(=O)c1c[nH]c3ccccc13)C2", "note": "(centres undefined)", "inhibition": "2.4% (active)"}
{"smiles": "CC(=O)N[C@H]1[C@H]([C@H](O)[C@H](O)CO)OC(C(=O)O)=C[C@@H]1O", "inhibition": "10.4% (active)"}
{"smiles": "CCCc1c(-c2ccc(O)cc2)nn(-c2ccc(O)cc2)c1-c1ccc(O)cc1", "inhibition": "17.5% (active)"}
{"smiles": "c1ccc(C(NCCNC(c2ccccc2)c2ccccc2)c2ccccc2)cc1", "inhibition": "6% (active)"}
{"smiles": "Ic1ccc(N2CCN(Cc3c[nH]c4ncccc34)CC2)cc1", "inhibition": "15.6% (active)"}
{"smiles": "Clc1ccc(N2CCN(Cc3cc4ccccn4n3)CC2)cc1", "inhibition": "21.7% (active)"}
{"smiles": "[N-]=[N+]=Nc1ccc(C(=O)CSC[C@H](NC(=O)CC[C@H](N)C(=O)O)C(=O)NCC(=O)O)cc1", "inhibition": "6.8% (active)"}
{"smiles": "O=C(O)CCCCCCCC(=O)O", "inhibition": "-1.7%"}
{"smiles": "CNc1ncnc2c1ncn2[C@@H]1O[C@H](CO)[C@H](O)C1O", "note": "(some centres undefined)", "inhibition": "-6.8%"}
{"smiles": "COCCCC/C(=N\\OCCN)c1ccc(C(F)(F)F)cc1", "inhibition": "-2%"}
{"smiles": "CCn1cc(C(=O)O)c(=O)c2ccc(C)nc21", "inhibition": "-5.8%"}
{"smiles": "Nc1ccn([C@@H]2O[C@H](CO)[C@@H](O)C2O)c(=O)n1", "note": "(some centres undefined)", "inhibition": "6% (active)"}
{"smiles": "CCOC(=O)C(C)Oc1cccc2c(=O)n(CC(=O)Nc3ccc4c(c3)OCCO4)ccc12", "note": "(centres undefined)", "inhibition": "-3.2%"}
{"smiles": "COc1cc(SC)ccc1C(=O)N1CCC(Cc2ccccc2)CC1", "inhibition": "1.4% (active)"}
{"smiles": "O=C(O)CCc1nc(-c2ccccc2)c(-c2ccccc2)o1", "inhibition": "3.2% (active)"}
{"smiles": "CN1CCN(CCCN2c3ccccc3Sc3ccc(Cl)cc32)CC1", "inhibition": "46.5% (active)"}
{"smiles": "CC(C)NCC(O)COc1cccc2[nH]ccc12", "note": "(centres undefined)", "inhibition": "1.4% (active)"}
{"smiles": "CN1CCN(C2=Nc3cc(Cl)ccc3Nc3ccccc32)CC1", "inhibition": "22.2% (active)"}
{"smiles": "CN(C)CCC=C1c2ccccc2C=Cc2ccccc21", "inhibition": "1% (active)"}
{"smiles": "OCC1O[C@H](O)C(Cl)C(O)C1O", "note": "(some centres undefined)", "inhibition": "4.9% (active)"}
{"smiles": "Cn1c(=O)c2[nH]c(C3CCCC3)nc2n(C)c1=O", "inhibition": "3.9% (active)"}
{"smiles": "Cn1ccc2cc3c(cc21)CCN3C(=O)Nc1cccnc1", "inhibition": "-2.2%"}
{"smiles": "CC(C)C(=O)Nc1ccc([N+](=O)[O-])c(C(F)(F)F)c1", "inhibition": "6.8% (active)"}
{"smiles": "COc1cc2c(c(OC)c1OC)-c1ccc(OC)c(=O)cc1[C@@H](NC(C)=O)CC2", "inhibition": "1.3% (active)"}
{"smiles": "CCN(CC)CCNC(=O)c1cc(Cl)c(N)cc1OC", "inhibition": "-4.7%"}
{"smiles": "CC1=C(CC(=O)O)c2cc(F)ccc2/C1=C\\c1ccc(S(C)=O)cc1", "note": "(centres undefined)", "inhibition": "-0.4%"}
{"smiles": "CNCCC(Oc1ccccc1C)c1ccccc1", "note": "(centres undefined)", "inhibition": "0%"}
{"smiles": "Clc1ccc2nsnc2c1NC1=NCCN1", "inhibition": "1.5% (active)"}
{"smiles": "CC(=O)N[C@H](C(=O)O)C(C)(C)SN=O", "inhibition": "-3.3%"}
{"smiles": "C[C@]12CCC(=O)C=C1CC[C@@H]1[C@@H]2CC[C@@]2(C)[C@H]1CC[C@]2(O)C(=O)CO", "inhibition": "1.9% (active)"}
{"smiles": "C[C@@H](O)[C@H]1C(=O)N2C(C(=O)O)=C(SCCN=CN)C[C@H]12", "inhibition": "-5.2%"}
{"smiles": "O=C(O)CCC(=O)N1CCCC1C(=O)O", "note": "(centres undefined)", "inhibition": "4.1% (active)"}
{"smiles": "CN(C)CCCN1c2ccccc2Sc2ccccc21", "inhibition": "46.3% (active)"}
{"smiles": "C=C[C@H]1CN2CC[C@@H]1C[C@H]2[C@@H](O)c1ccnc2ccc(OC)cc12", "inhibition": "-3%"}
{"smiles": "Nc1ncnc2c1ncn2[C@@H]1O[C@H](CO)[C@H](O)C1O", "note": "(some centres undefined)", "inhibition": "-0.5%"}
{"smiles": "O=c1c(O)c(-c2cc(O)c(O)c(O)c2)oc2cc(O)cc(O)c12", "inhibition": "25.8% (active)"}
{"smiles": "CC(C)C[C@H](NC(=O)C1OC1C(=O)O)C(=O)NCCCCN=C(N)N", "note": "(some centres undefined)", "inhibition": "10.1% (active)"}
